# Measured values taken from the supplement of paper PMC12282887.
# ± gives the standard deviation of the averaged measurements.
# Columns and labels:
# Experiment in all cases: promoter activity interaction Z-score (Lux/OD deviation from empty-vector control); higher = stronger promoter induction by the compound
# [1] = tested on: E. coli BW25113 acrABp lux reporter
# In short: (§1)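 Every compound was given at four 1:2 dilutions, in biological duplicates, to E. coli BW25113 carrying low-copy luxCDABE promoter reporters in wild-type or single-gene deletion backgrounds. Growth in 40 µl LB Lennox in 384-well plates at 37°C was followed by OD600 and luminescence readings every 30 min for 12 h, integrated over 0–8 h for wild type and 1–9 h for deletion strains, with wells below 10% of the median growth value excluded. Scores are Z-transformed residuals of growth-normalised luminescence fitted against a control.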
# [2] = tested on: E. coli BW25113 marRABp lux reporter
# In short: as §1
# [3] = tested on: E. coli BW25113 micFp lux reporter
# In short: as §1
# [4] = tested on: E. coli BW25113 ompFp lux reporter
# In short: as §1
# [5] = tested on: E. coli BW25113 robp lux reporter
# In short: as §1
# [6] = tested on: E. coli BW25113 soxSp lux reporter
# In short: as §1
# [7] = tested on: E. coli BW25113 tolCp lux reporter
# In short: as §1
# [8] = 24.5 µg/ml, genetic background: wild type
# [9] = 24.5 µg/ml, genetic background: ΔmarA
# [10] = 24.5 µg/ml, genetic background: Δrob
# [11] = 24.5 µg/ml, genetic background: ΔsoxS
# [12] = 49.1 µg/ml, genetic background: wild type
# [13] = 49.1 µg/ml, genetic background: ΔmarA
# [14] = 49.1 µg/ml, genetic background: Δrob
# [15] = 49.1 µg/ml, genetic background: ΔsoxS
# [16] = 98.1 µg/ml, genetic background: wild type
# [17] = 98.1 µg/ml, genetic background: ΔmarA
# [18] = 98.1 µg/ml, genetic background: Δrob
# [19] = 98.1 µg/ml, genetic background: ΔsoxS
# [20] = 196.3 µg/ml, genetic background: wild type
# [21] = 196.3 µg/ml, genetic background: ΔmarA
# [22] = 196.3 µg/ml, genetic background: Δrob
# [23] = 196.3 µg/ml, genetic background: ΔsoxS
structure (smiles),measurement,setting,value
C[C@H](CCC(=O)O)[C@H]1CC[C@H]2[C@@H]3CC[C@@H]4C[C@H](O)CC[C@]4(C)[C@H]3C[C@H](O)[C@]12C [Deoxycholic acid],promoter activity interaction Z-score,[1]; [8],-0.00545 ± 0.031
same,promoter activity interaction Z-score,[1]; [9],1.57 ± 0.29
same,promoter activity interaction Z-score,[1]; [10],-0.132 ± 0.14
same,promoter activity interaction Z-score,[1]; [11],-0.386 ± 0.27
same,promoter activity interaction Z-score,[1]; [12],-0.226 ± 0.0089
same,promoter activity interaction Z-score,[1]; [13],0.503 ± 0.52
same,promoter activity interaction Z-score,[1]; [14],-0.0467 ± 0.16
same,promoter activity interaction Z-score,[1]; [15],-0.057 ± 0.47
same,promoter activity interaction Z-score,[1]; [16],0.106 ± 0.28
same,promoter activity interaction Z-score,[1]; [17],1.38 ± 1.5
same,promoter activity interaction Z-score,[1]; [18],-0.154 ± 0.21
same,promoter activity interaction Z-score,[1]; [19],0.252 ± 0.27
same,promoter activity interaction Z-score,[1]; [20],-0.41 ± 0.14
same,promoter activity interaction Z-score,[1]; [21],0.181 ± 0.34
same,promoter activity interaction Z-score,[1]; [22],-0.162 ± 0.13
same,promoter activity interaction Z-score,[1]; [23],-0.502 ± 0.59
same,promoter activity interaction Z-score,[2]; [8],-0.31 ± 0.18
same,promoter activity interaction Z-score,[2]; [9],-0.0533 ± 0.055
same,promoter activity interaction Z-score,[2]; [10],-0.148 ± 0.14
same,promoter activity interaction Z-score,[2]; [11],-0.343 ± 0.17
same,promoter activity interaction Z-score,[2]; [12],-0.0619 ± 0.22
same,promoter activity interaction Z-score,[2]; [13],-0.261 ± 0.22
same,promoter activity interaction Z-score,[2]; [14],-0.128 ± 0.13
same,promoter activity interaction Z-score,[2]; [15],-0.203 ± 0.24
same,promoter activity interaction Z-score,[2]; [16],-0.0956 ± 0.065
same,promoter activity interaction Z-score,[2]; [17],-0.111 ± 0.12
same,promoter activity interaction Z-score,[2]; [18],-0.283 ± 0.077
same,promoter activity interaction Z-score,[2]; [19],-0.336 ± 0.16
same,promoter activity interaction Z-score,[2]; [20],-0.225 ± 0.38
same,promoter activity interaction Z-score,[2]; [21],-0.118 ± 0.15
same,promoter activity interaction Z-score,[2]; [22],-0.197 ± 0.065
same,promoter activity interaction Z-score,[2]; [23],-0.366 ± 0.062
same,promoter activity interaction Z-score,[3]; [8],-0.343 ± 0.23
same,promoter activity interaction Z-score,[3]; [9],0.0199 ± 0.11
same,promoter activity interaction Z-score,[3]; [10],0.0283 ± 0.0044
same,promoter activity interaction Z-score,[3]; [11],-0.264 ± 0.083
same,promoter activity interaction Z-score,[3]; [12],-0.355 ± 0.065
same,promoter activity interaction Z-score,[3]; [13],0.175 ± 0.087
same,promoter activity interaction Z-score,[3]; [14],-0.0435 ± 0.061
same,promoter activity interaction Z-score,[3]; [15],-0.146 ± 0.02
same,promoter activity interaction Z-score,[3]; [16],0.114 ± 0.12
same,promoter activity interaction Z-score,[3]; [17],0.0675 ± 0.083
same,promoter activity interaction Z-score,[3]; [18],-0.0555 ± 0.049
same,promoter activity interaction Z-score,[3]; [19],0.221 ± 0.023
same,promoter activity interaction Z-score,[3]; [20],0.0636 ± 0.083
same,promoter activity interaction Z-score,[3]; [21],0.21 ± 0.12
same,promoter activity interaction Z-score,[3]; [22],-0.134 ± 0.011
same,promoter activity interaction Z-score,[3]; [23],-0.044 ± 0.02
same,promoter activity interaction Z-score,[4]; [8],-0.553 ± 0.23
same,promoter activity interaction Z-score,[4]; [9],-1.03 ± 0.14
same,promoter activity interaction Z-score,[4]; [10],-0.889 ± 0.033
same,promoter activity interaction Z-score,[4]; [11],-0.771 ± 0.0099
same,promoter activity interaction Z-score,[4]; [12],-0.241 ± 0.37
same,promoter activity interaction Z-score,[4]; [13],-0.568 ± 0.061
same,promoter activity interaction Z-score,[4]; [14],-0.421 ± 0.46
same,promoter activity interaction Z-score,[4]; [15],-0.619 ± 0.45
same,promoter activity interaction Z-score,[4]; [16],0.192 ± 0.079
same,promoter activity interaction Z-score,[4]; [17],-1.07 ± 0.24
same,promoter activity interaction Z-score,[4]; [18],-0.618 ± 0.14
same,promoter activity interaction Z-score,[4]; [19],-0.316 ± 0.15
same,promoter activity interaction Z-score,[4]; [20],-0.117 ± 0.52
same,promoter activity interaction Z-score,[4]; [21],-0.473 ± 0.02
same,promoter activity interaction Z-score,[4]; [22],-0.582 ± 0.058
same,promoter activity interaction Z-score,[4]; [23],-0.78 ± 0.4
same,promoter activity interaction Z-score,[5]; [8],0.346 ± 0.23
same,promoter activity interaction Z-score,[5]; [9],-0.527 ± 0.51
same,promoter activity interaction Z-score,[5]; [10],0.184 ± 0.84
same,promoter activity interaction Z-score,[5]; [11],-0.0515 ± 0.27
same,promoter activity interaction Z-score,[5]; [12],0.0327 ± 0.23
same,promoter activity interaction Z-score,[5]; [13],0.517 ± 0.54
same,promoter activity interaction Z-score,[5]; [14],0.31 ± 0.44
same,promoter activity interaction Z-score,[5]; [15],0.767 ± 0.39
same,promoter activity interaction Z-score,[5]; [16],0.553 ± 0.54
same,promoter activity interaction Z-score,[5]; [17],0.501 ± 0.48
same,promoter activity interaction Z-score,[5]; [18],0.729 ± 1.3
same,promoter activity interaction Z-score,[5]; [19],-0.0126 ± 0.038
same,promoter activity interaction Z-score,[5]; [20],0.502 ± 0.87
same,promoter activity interaction Z-score,[5]; [21],0.13 ± 0.13
same,promoter activity interaction Z-score,[5]; [22],-0.399 ± 0.066
same,promoter activity interaction Z-score,[5]; [23],0.439 ± 0.14
same,promoter activity interaction Z-score,[6]; [8],0.0465 ± 0.031
same,promoter activity interaction Z-score,[6]; [9],-0.0486 ± 0.044
same,promoter activity interaction Z-score,[6]; [10],0.0418 ± 0.059
same,promoter activity interaction Z-score,[6]; [11],-0.115 ± 0.036
same,promoter activity interaction Z-score,[6]; [12],0.0154 ± 0.03
same,promoter activity interaction Z-score,[6]; [13],-0.092 ± 0.13
same,promoter activity interaction Z-score,[6]; [14],-0.0215 ± 0.03
same,promoter activity interaction Z-score,[6]; [15],-0.228 ± 0.12
same,promoter activity interaction Z-score,[6]; [16],0.124 ± 0.18
same,promoter activity interaction Z-score,[6]; [17],-0.348 ± 0.085
same,promoter activity interaction Z-score,[6]; [18],-0.0505 ± 0.11
same,promoter activity interaction Z-score,[6]; [19],-0.203 ± 0.29
same,promoter activity interaction Z-score,[6]; [20],-0.0569 ± 0.038
same,promoter activity interaction Z-score,[6]; [21],-0.335 ± 0.053
same,promoter activity interaction Z-score,[6]; [22],-0.26 ± 0.051
same,promoter activity interaction Z-score,[6]; [23],-0.515 ± 0.0068
same,promoter activity interaction Z-score,[7]; [8],0.918 ± 0.69
same,promoter activity interaction Z-score,[7]; [9],0.218 ± 0.13
same,promoter activity interaction Z-score,[7]; [10],1.08 ± 1.6
same,promoter activity interaction Z-score,[7]; [11],0.883 ± 0.56
same,promoter activity interaction Z-score,[7]; [12],0.21 ± 0.56
same,promoter activity interaction Z-score,[7]; [13],0.972 ± 1.2
same,promoter activity interaction Z-score,[7]; [14],0.2888 ± 0.00083
same,promoter activity interaction Z-score,[7]; [15],-0.388 ± 0.38
same,promoter activity interaction Z-score,[7]; [16],0.816 ± 0.38
same,promoter activity interaction Z-score,[7]; [17],0.304 ± 0.81
same,promoter activity interaction Z-score,[7]; [18],0.00196 ± 0.37
same,promoter activity interaction Z-score,[7]; [19],1.18 ± 1.1
same,promoter activity interaction Z-score,[7]; [20],-0.28 ± 1.4
same,promoter activity interaction Z-score,[7]; [21],-0.467 ± 0.27
same,promoter activity interaction Z-score,[7]; [22],-0.148 ± 0.072
same,promoter activity interaction Z-score,[7]; [23],-0.718 ± 1.1
